Source: PubChem BioAssay

Molecular target: Carbonic anhydrase 2 (Homo sapiens) (UniProt P00918)
Assay: compounds binding carbonic anhydrase 2 – biochemical, small-molecule microarray, Alexa647-labelled CAII, profiling panel (AID 1122)
Settings: CAII-A647 binding fluorescence, higher = more signal

Row | SMILES | composite z-score
1 | COc1ccc(C(=O)Nc2ccc(CN3C(=O)[C@@]4(O[C@@H](CC(=O)N5CCC[C@H]5CO)[C@H]([Si](C)(C)c5ccc(OC)cc5)[C@H]4C)c4ccccc43)cc2)cc1 | 0.51
2 | CN1C(=O)C2C=CC(C(O)C3=C[C@H]4C[C@@H](C3)C4(C)C)N(Nc3ccccc3)C2C1=O (some centres undefined) | 0.645
3 | CS(=O)(=O)CCOC(=O)C1=CC(CCCO)=CC(c2ccc(CN3CCCC3)cc2)N(Cc2cc3c(cc2Br)OCO3)C=C1C(=O)OCCS(C)(=O)=O (centres undefined) | 0.804
4 | COC(=O)[C@@]1(Cc2ccc(OC)cc2)[C@H]2c3cc(C(=O)N4CCCC4)n(Cc4ccccc4)c3C[C@H]2CN1C(=O)c1ccccc1 | 0.791
5 | C[N+](C)(C)CCCCNC(=O)[C@H]1C[C@H]2C(=O)N[C@@H](Cc3ccccc3)C(=O)N2[C@H]1c1ccc(O)cc1 | 0.358
6 | C[C@]1(C(=O)NC2CC2)c2ccccc2C(=O)N(Cc2cc(C(F)(F)F)cc(C(F)(F)F)c2)[C@H]1c1ccc(CO)cc1 | 0.412
7 | CCCC#C[Si](O[C@H](CC)c1cn([C@H](CO)Cc2ccccc2)nn1)(C(C)C)C(C)C | 0.667
8 | CC(=O)N1Cc2ccccc2C[C@@]2(COC(c3ccc(OCCCO)cc3)=N2)C1=O | 0.669
9 | CC(C)(C)OC(=O)CC[C@@]1(C(=O)NCCN2CCOCC2)N=C(c2ccc(OCCCO)cc2)O[C@@H]1c1ccccc1N=[N+]=[N-] | 0.742
10 | CN1C(=O)C2C=CC(C(O)c3ccccc3)N(Nc3ccccc3)C2C1=O (centres undefined) | 0.78
11 | CC(=O)n1cc(C(O)C2C=CC3C(=O)N(C)C(=O)C3N2Nc2ccccc2)c2ccccc21 (centres undefined) | 0.562
12 | C=C(COC)/C(=C/C[C@H](OC(=O)c1ccncc1)c1ccc(OCCO)cc1)c1cnc2ccccc2c1 | 0.86
13 | COc1ccc(C#Cc2ccc3c(c2)[C@]2(C(=O)N3)[C@H](c3ccccc3OCCO)N3[C@H](c4ccccc4)[C@H](c4ccccc4)OC(=O)[C@H]3[C@@H]2C(=O)O)cc1 | 0.473
14 | C=CC[C@]1(C(=O)N2CCCCC2)N=C(c2ccc(OCCCO)cc2)O[C@H]1c1ccccc1 | 0.63
15 | COCCOC(=O)N1C(=O)[C@@]2(c3cc(C#Cc4ccc(OC)cc4)ccc31)[C@H](C(N)=O)[C@H]1C(=O)O[C@H](c3ccccc3)[C@H](c3ccccc3)N1[C@@H]2c1ccccc1OCCO | 0.653
16 | O=C1OCCC/C=C\[C@H]2OC34C=CCN(Cn5nnc6ccccc65)C(=O)[C@H]3N(CCO)C(=O)[C@@H]4C12 (some centres undefined) | 0.987
17 | C=CCN1C(=O)[C@@]2(O[C@@H](CCO)[C@H]([Si](C)(C)c3ccc(OC)cc3)[C@H]2C)c2cc(NC(=O)c3ccc(OC)cc3)ccc21 | 0.187
18 | COc1ccc(C(O)C2C=CC3C(=O)N(c4ccccc4)C(=O)C3N2Nc2ccccc2F)cc1OCc1ccccc1 (centres undefined) | 0.51
19 | CCCCCN1CC=CC23O[C@@H]4/C=C\CCCOC(=O)C4[C@H]2C(=O)N(CCCO)[C@@H]3C1=O (some centres undefined) | 0.689
20 | CN(C)C(=O)[C@@]1(Cc2ccccc2)N=C(c2ccc(OCCCO)cc2)O[C@H]1c1ccccc1N=[N+]=[N-] | 0.765
21 | O=C1OCC=C[C@H]2OC34C=CCN(CCN5CCOCC5)C(=O)[C@H]3N(CCCO)C(=O)[C@@H]4[C@@H]12 (some centres undefined) | -0.0692
22 | CN(C)C(=O)[C@]1(Cc2ccccc2N=[N+]=[N-])N=C(c2ccc(OCCCO)cc2)O[C@@H]1c1ccccc1 | 0.623
23 | COc1ccc(C(=O)Nc2ccc(CN3C(=O)[C@@]4(O[C@@H](CCO)[C@H]([Si](C)(C)c5ccc(OC)cc5)[C@H]4C)c4ccccc43)cc2)cc1 | 0.531
24 | CCOC(=O)C[C@H]1[C@H](OC(=O)Cc2ccc3c(c2)OCO3)[C@@H](NC(=O)c2ccc3ccccc3c2)c2cc(OCCCO)ccc2N1C(=O)c1ccccc1 | 0.32
25 | COc1ccc(C(=O)O[C@H]2CC[C@]3(C)C4=C(CCC3C2(C)C)[C@]2(C)CC[C@H]([C@H](C)CCCC(C)C)[C@@]2(C)CC4)cc1 (some centres undefined) | -0.008
26 | CN1C(=O)[C@]2(Cc3ccccc3)N=C(c3ccc(OCCCO)cc3)O[C@@H]2c2ccccc21 | 0.635
27 | COc1ccc(CCNC(=O)[C@@]2(C)c3ccccc3C(=O)N(Cc3cc(F)cc(C(F)(F)F)c3)[C@H]2c2ccc(CO)cc2)cc1 | 0.726
28 | COc1ccc(C(O)C2C=CC3C(=O)NC(=O)C3N2Nc2ccccn2)cc1 (centres undefined) | 0.482
29 | CN(C)CCCC[C@@H]1NC(=O)[C@H]2C[C@@H](C(=O)NCCCCCNC(=O)CS)[C@@H](c3cccc(OCCO)c3)N2C1=O | 0.661
